From PubChem BioAssay AID686979 (National Center for Advancing Translational Sciences (NCATS), 2013) come the findings set out here.

Hit rate of the full screen: of about 420,000 compounds, about 50,000 (12%) were called active. Not shown: some 26% with an inconclusive outcome. Calls come from the whole dose curve; as a rule, active = well fitted inhibition curve with a large enough effect; inconclusive = small, poorly fitted or top-dose-only effect; inactive = flat fitted curve, though single readings scatter. The full list was thinned out, with actives kept by preference.
% is set by controls: 0 for no effect and ±100 for the full control effect; potency is the fitted concentration of half-maximal effect.

This assay is described as follows: qHTS for Inhibitors of human tyrosyl-DNA phosphodiesterase 1 (TDP1): qHTS in cells in presence of CPT. Note: nearly all actives have a fitted effect of over 55% in size. The note with it: chicken DT40 Tdp1-/-;hTDP1 cells + 20 nM CPT, ATP luminescence, 48 h; series mostly up to 46.2 µM; activity change, negative = growth inhibition: at the top concentration. In a few lines: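 Cell growth measured by CellTiter-Glo luminescence after a minimum 48 h, 37 C compound exposure with 20 nM CPT in Tdp1-knockout DT40 cells stably expressing hTDP1, seeded 400/well; qHTS titration format.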
On the technique in general: In qHTS, concentration-response curves come from the screen itself.
For `CCn1c(=O)cc(SCC(=O)NCc2ccc3c(c2)OCO3)c2ccccc21`, the “activity change, negative = growth inhibition” value is -32.1% (inactive).

Turning to `O=C(CCC(=O)NNc1nc2ccccc2c2nc(-c3ccccc3)nn12)NCCCN1CCCC1=O`, the “activity change, negative = growth inhibition” value was -14.5% (inactive).

Take `Fc1ccc(-n2c(Cc3ccccc3)nnc2SCc2nc(-c3ccc(Cl)cc3)no2)cc1`: the Potency was 13 µM (active).

Consider `Cc1ccc(C)c(S(=O)(=O)N2CCCOC2CNC(=O)C(=O)NC2CCCCC2)c1` (stereo not drawn), for which the “activity change, negative = growth inhibition” value is 5.54% (inactive).

For the molecule `COCCNc1ccc(-c2n[nH]c(=O)c3ccccc23)cc1[N+](=O)[O-]`, the Potency is 14.6 µM (active).

Turning to `O=C1CC[C@@H](C(=O)N2CSC[C@@H]2C(=O)Nc2ccc(C(F)(F)F)cc2)N1`, the “activity change, negative = growth inhibition” value is -1.13% (inactive).

Regarding `Cc1ccc(C)c(S(=O)(=O)Nc2cccc(-n3cnnn3)c2)c1`, the “activity change, negative = growth inhibition” value is -20.1% (inactive).

For the molecule `Cc1ccc(-c2noc(CSc3nnc(-c4ccncc4)n3-c3ccc(F)cc3)n2)cc1`, the Potency was 11.6 µM (active).

With `Cc1c(CC(=O)NCCCCCC(=O)O)c(=O)oc2cc3occ(-c4ccccc4)c3cc12`, the “activity change, negative = growth inhibition” value is 11.6% (inactive).

On to `CCCCNC(=O)c1nc(C2CCN(S(=O)(=O)c3ccc(F)c(F)c3)CC2)oc1-c1cccc(C(F)(F)F)c1`, for which the “activity change, negative = growth inhibition” value is 1.62% (inactive).

Take `OC(CNCc1ccc2c(c1)OCO2)COc1ccccc1` (stereo not drawn): the “activity change, negative = growth inhibition” value is -2.53% (inactive).

`Cc1ccc(C(=O)Nc2ccc(NC(=O)c3cccs3)cc2)c(C)c1`: the “activity change, negative = growth inhibition” value was 0.567% (inactive).

As for `COc1ccccc1-c1cc2nc(C)c(CCC(=O)NC3CCCCC3)c(C)n2n1`, the “activity change, negative = growth inhibition” value was 5.23% (inactive).

As to `COc1cc(OC)c(NC(=O)c2cnc(N3CCCC3)nc2C)cc1Cl`, the “activity change, negative = growth inhibition” value is -13.5% (inactive).

Regarding `CCN(C(=O)C1CCCN(c2nc(-c3ccc(OC)cc3)no2)C1)c1ccc(OC)cc1` (stereo not drawn), the Potency is 16.4 µM (active).

For `O=C(Cn1nc(C(=O)O)c2ccccc2c1=O)Nc1ccc(F)cc1`, the “activity change, negative = growth inhibition” value was -16.6% (inactive).

On to `CCOc1ccc(OCC(=O)OC(C)C(=O)NC2CCCCC2C)cc1` (stereo not drawn), for which the “activity change, negative = growth inhibition” value was -20.9% (inactive).

For `CC(C)NC(=O)Nc1ccc2c(c1)C(=O)N([C@H](C)CO)C[C@H](C)[C@@H](CN(C)Cc1ccc(C(F)(F)F)cc1)OCCCC[C@@H](C)O2`, the Potency was 13 µM (active).

With `CS(=O)(=O)Nc1ccc(C2=NN(S(C)(=O)=O)C(c3cccs3)C2)cc1` (stereo not drawn), the “activity change, negative = growth inhibition” value is -4.9% (inactive).

Turning to `COc1ccc(-n2c(=O)c(C)nc3cnc(N4CCOCC4)nc32)cc1`, the “activity change, negative = growth inhibition” value is 1.15% (inactive).

As for `COc1ccc(Cl)cc1NC(=O)CSc1nc(-c2cccs2)cc(C(F)(F)F)n1`, the Potency is 23.1 µM (active).

For `CC1(c2ccc(Cl)cc2Cl)NC(=O)N(CC(=O)Nc2cccnc2Cl)C1=O` (stereo not drawn), the “activity change, negative = growth inhibition” value was -12% (inactive).

With `CN(Cc1ccccc1F)C(=O)C(Cc1ccccc1)NC(=O)c1ccccc1` (stereo not drawn), the Potency is 29.1 µM (active).

Take `Cn1c(CCC(=O)Nc2ccccc2F)nnc1SCC(=O)Nc1ccccc1Cl`: the “activity change, negative = growth inhibition” value was 0.558% (inactive).

As to `COc1cc(NC(=O)Cn2c(=O)n(Cc3ccco3)c(=O)c3oc4ccccc4c32)cc(OC)c1`, the “activity change, negative = growth inhibition” value was -3.53% (inactive).

For `CN(Cc1ccccc1)C(=O)c1ccc(NC2=NC3CS(=O)(=O)CC3S2)cc1` (stereo not drawn), the “activity change, negative = growth inhibition” value is 2.81% (inactive).

Regarding `CC(C)(C)C(=O)CSc1ccc(S(=O)(=O)N2CCCC2)cn1`, the “activity change, negative = growth inhibition” value was -29.4% (inactive).

Turning to `Cc1nc(NNC(=O)c2ccccc2)cc(-c2ccccc2)n1`, the “activity change, negative = growth inhibition” value is -14.5% (inactive).

As for `O=C(COC(=O)c1ccc([N+](=O)[O-])o1)NC12CC3CC(CC(C3)C1)C2`, the “activity change, negative = growth inhibition” value is -6.43% (inactive).

`CC1CCCCN1C(=S)NCc1ccccc1` (stereo not drawn): the “activity change, negative = growth inhibition” value was -3.61% (inactive).

In the case of `CC(C)C(c1nnnn1C1CCCCC1)N1CCN(C(=O)c2ccco2)CC1` (stereo not drawn), the “activity change, negative = growth inhibition” value was 0.0691% (inactive).

Consider `CC(C)NC(=O)N1CCN(c2ccncc2S(=O)(=O)N2CCCCC2)CC1`, for which the “activity change, negative = growth inhibition” value was 2.06% (inactive).

On to `CCN(CC)S(=O)(=O)c1ccc(NC(=O)c2cnc(C)cn2)cc1`, for which the “activity change, negative = growth inhibition” value was -2.9% (inactive).

For `CC(C)COc1ccc(C(=O)NNC(=O)CCC(=O)c2cccs2)cc1`, the “activity change, negative = growth inhibition” value was -2.08% (inactive).

Turning to `COc1cccc(NC(=O)CN(C)C(C)C(=O)Nc2ccc(C#N)cc2)c1` (stereo not drawn), the “activity change, negative = growth inhibition” value was 1.07% (inactive).

Turning to `Cc1ccc(S(=O)(=O)NCC(=O)N2CCN(c3ccccn3)CC2)cc1`, the “activity change, negative = growth inhibition” value is -5.89% (inactive).

Regarding `Cc1cc(-c2nnc(SCC(=O)Nc3ccc(F)cc3)n2N)n[nH]1`, the “activity change, negative = growth inhibition” value is -11.5% (inactive).

As to `CCOc1cc(C(=O)Nc2c(C)ccc3nsnc23)cc(OCC)c1OCC`, the “activity change, negative = growth inhibition” value was -8.86% (inactive).

In the case of `CC1=C(N2CCN(c3ncccn3)CC2)CCC1=O`, the “activity change, negative = growth inhibition” value is -1.99% (inactive).

As for `Cc1ccccc1C1=N/C(=C/c2cccnc2)C(=O)O1`, the “activity change, negative = growth inhibition” value is -27.4% (inactive).

In the case of `O=C(Cc1ccc(-n2c(=O)c3sccc3n(Cc3ccc(F)cc3)c2=O)cc1)NCc1ccco1`, the Potency was 16.4 µM (active).

With `CN1CCN(c2ccc(NC(=O)c3cc(Cl)c4c(c3)OCCO4)cc2)CC1`, the “activity change, negative = growth inhibition” value was -20.6% (inactive).

For the molecule `Cc1ccc(S(=O)(=O)N(C)C)cc1NC(=O)CN1c2cccc3cccc(c23)S1(=O)=O`, the “activity change, negative = growth inhibition” value was -24.2% (inactive).

With `N#Cc1cccc(NC(=O)COC(=O)c2ccccc2C(=O)c2ccc(Cl)c([N+](=O)[O-])c2)c1`, the Potency was 20.6 µM (active).

As for `CCCN(CCC)S(=O)(=O)c1ccc(C(=O)NNC(=O)c2cc(OC)c(OC)c(OC)c2)cc1`, the “activity change, negative = growth inhibition” value is 0.53% (inactive).

On to `COc1ccccc1OCCOc1ccc(/C=C2\C(=N)N3N=C(C)SC3=NC2=O)cc1`, for which the “activity change, negative = growth inhibition” value was 5.82% (inactive).

In the case of `COc1ccc(C=Nc2cccc3ncccc23)cc1`, the “activity change, negative = growth inhibition” value is -27.3% (inactive).

On to `CCOC(=O)c1ccccc1NC(=O)c1c(N)n(C)c(=O)[nH]c1=O`, for which the “activity change, negative = growth inhibition” value was -25.9% (inactive).
